High-throughput results: PubChem, several laboratories
Compounds with a hit are over-represented: about 5.3% of the library has one in this group of screens.
ALR H2O2 inh – inhibitors of human sulfhydryl oxidase ALR. P55789. purified ALR, DTT oxidation, H2O2 HRP-luminol luminescence. inhibition, % (test concentration not listed). hit rate 3.8% among 290,000. AID 485317;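 active = mean replicate inhibition above about 79%, with every replicate also reaching it, limit read from the data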
Target sequence (P55789 whole entry, looked up): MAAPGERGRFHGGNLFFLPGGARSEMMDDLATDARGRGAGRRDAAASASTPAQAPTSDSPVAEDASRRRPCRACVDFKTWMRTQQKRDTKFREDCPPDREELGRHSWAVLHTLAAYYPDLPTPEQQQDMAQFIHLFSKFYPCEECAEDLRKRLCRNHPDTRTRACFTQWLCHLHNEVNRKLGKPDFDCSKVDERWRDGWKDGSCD
SUMO Mot1 rescue – SUMOylation pathway inhibition by Mot1-301 growth rescue | S. cerevisiae Mot1-301 growth rescue, ATP luminescence, 38.5C; percent above DMSO median, 100 means doubled | growth rescue, % at 18.8 µM | hit rate 1% among 320,000 | AID 2716;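 active = every valid replicate shows activation above 250% relative to neutral control wells; inactive = the rest, any valid replicate at or below 250%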
HIF activator – HIF pathway transcriptional activation | U2OS HRE-luciferase reporter, luminescence; normalized: DMSO 0%, desferrioxamine 100% | activation, % at 7.5 µM (by protocol) | hit rate 0.32% among 300,000 | AID 1910;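 active = mean activation of at least 10% of the iron chelator positive control signal, with at least half of replicates also reaching 10%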
PfM18AAP inh – PfM18AAP enzyme inhibition; AID 1822; recombinant PfM18AAP, H-Glu-NHMec fluorogenic cleavage; hit rate 1.2% among 290,000; inhibition, % at 7.35 µM;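 active = inhibition above the campaign mean inhibition over all tested compounds plus 3 SD, cut at about 28% in these data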
Yeast Mot1 SUMO – inhibits SUMO pathway, affecting Mot1-301 yeast growth | shares compounds with SUMO Mot1 rescue | S. cerevisiae Mot1-301 galactose growth, ATP luminescence, 24 h; -100 = growth of slx-deleted rescue strain | growth activity, percent, % at 42 µM | 2,300 tested, under 10 active;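 active = Signal drops as the depositor expects, and the fitted half-maximal dose is no more than ten times the top valid tested dose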;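 also: more negative values mean stronger growth rescue toward the control strain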
Of the large screens only hits and unclear results are named; the others gave an inactive call (follow-up assays come after a bar, where shown).

COCC(=O)n1nc(-c2ccc(Cl)cc2)nc1NCc1ccc(F)cc1	SUMO Mot1 rescue 539.0 | Yeast Mot1 SUMO inactive
COc1cccc(C(=O)NCC(=O)OCC(=O)NC2CCCCC2)c1	none (no result: HIF activator, PfM18AAP inh)
O=C(Nc1ccc(F)cc1)c1ccc(-n2cncn2)c([N+](=O)[O-])c1	none
Cc1cc(C)c(NC(=O)CCN2CCN(Cc3ccccc3)CC2)c(C)c1	SUMO Mot1 rescue 465 (no result: PfM18AAP inh) | Yeast Mot1 SUMO inactive
C[C@]12CC[C@@H]3c4ccc(OC(=O)c5ccccc5)cc4CC[C@H]3[C@@H]1CC[C@@H]2O	none
CCOC(=O)CCN(c1ccccc1)S(=O)(=O)c1ccc(-c2ccc(=O)[nH]n2)s1	SUMO Mot1 rescue 588 | Yeast Mot1 SUMO inactive
CCCc1nnc(NC(=O)c2cn(CC)c3cc(N4CCN(C)CC4)c(F)cc3c2=O)s1	SUMO Mot1 rescue 644.0 | Yeast Mot1 SUMO inactive
CCOC(=O)CNC(=O)CSc1ncnc2c1nnn2-c1ccc(F)cc1	none (no result: SUMO Mot1 rescue)
O=C(/C=C/c1ccccc1)NCC1(c2ccccc2)CCOCC1	none
CS(=O)(=O)N1CCCC(C(=O)NCc2ccco2)C1 (stereo not given)	SUMO Mot1 rescue 384 | Yeast Mot1 SUMO inactive
Cc1cc(C)c(S(=O)(=O)NCC(c2cccnc2)N2CCN(Cc3ccccc3)CC2)c(C)c1 (stereo not given)	SUMO Mot1 rescue 524 | Yeast Mot1 SUMO inactive
COC(=O)c1cccc(NC(=O)CN(c2ccc3c(c2)OCO3)S(C)(=O)=O)c1C	SUMO Mot1 rescue active | Yeast Mot1 SUMO inactive
CN(C)c1cccc(C(=O)OC(C(=O)Nc2ccc([N+](=O)[O-])cc2Br)c2ccccc2)c1 (stereo not given)	none
O=C(c1ccc(F)cc1)C(CN1CCOCC1)c1ccccc1 (stereo not given)	SUMO Mot1 rescue 372 | Yeast Mot1 SUMO inactive
Cc1cc(C)cc(NC(=O)CS(=O)(=O)c2ccccc2)c1	SUMO Mot1 rescue 368 | Yeast Mot1 SUMO inactive
C#CCNC(=O)C1=C[C@H](C(C)(C)C)C[C@H](OCCCCO)O1	none (no result: PfM18AAP inh)
Cc1c(Br)c(=O)oc2c(Br)c(O)ccc12	none
CN(Cc1ccc(C(C)(C)C)cc1)C(=O)c1ccc2c(=O)n3c(nc2c1)CCC3	SUMO Mot1 rescue 399 (no result: PfM18AAP inh) | Yeast Mot1 SUMO inactive
Cc1cc(C)c(NC(=O)Cn2c([N+](=O)[O-])cnc2C)c(C)c1	SUMO Mot1 rescue active | Yeast Mot1 SUMO inactive
NS(=O)(=O)c1ccc(CCNC(=O)c2ccc([N+](=O)[O-])s2)cc1	SUMO Mot1 rescue 389 | Yeast Mot1 SUMO inactive
CCOC(=O)Nc1ccc2c(c1)N(C(=O)OC)c1ccccc1CC2	none
S=c1[nH]nc(CCc2ccccc2)n1-c1ccccc1	none
CCC(=O)N(Cc1ccc2c(c1)OCO2)Cc1cc2cc(OC)ccc2[nH]c1=O	SUMO Mot1 rescue 376 | Yeast Mot1 SUMO inactive
CCc1ccc(NC(=O)N2CCC(c3ccccc3)C2)cc1 (stereo not given)	SUMO Mot1 rescue 929 (no result: ALR H2O2 inh) | Yeast Mot1 SUMO inactive
CCOc1cc(-c2ccccc2)nc(N)n1	SUMO Mot1 rescue 460 | Yeast Mot1 SUMO inactive
O=C(COC(=O)c1ccc(=O)n(Cc2ccccc2)n1)Nc1ccc2c(c1)OCCO2	none
COc1ccc(-c2csc3ncnc(N4CCN(c5ccccc5[N+](=O)[O-])CC4)c23)cc1	none
CCN=C1NN=C(c2ccc(C)cc2)CS1	none
CCCCOc1ccc(C(O)C(CN2CCOCC2)c2ccccc2)cc1 (stereo not given)	SUMO Mot1 rescue 787 (no result: ALR H2O2 inh) | Yeast Mot1 SUMO inactive
CCOC(=O)CSc1nc2ccccc2c(=O)n1CC(C)C	SUMO Mot1 rescue 573 | Yeast Mot1 SUMO inactive
CC(C)Oc1ccc(CCC(=O)N/N=C/c2ccc3c(c2)OCO3)cc1	none
Cc1cccc(-c2nc(CS(=O)CC(=O)NCCc3ccccc3)c(C)o2)c1 (stereo not given)	none
CC(=O)c1cccc(N2C(=NC(=O)C3CCCCC3)SC3CS(=O)(=O)CC32)c1 (stereo not given)	SUMO Mot1 rescue 477 | Yeast Mot1 SUMO inactive
O=C(CCNS(=O)(=O)c1ccccc1)NNC(=O)c1cccc(Cl)c1	none (no result: ALR H2O2 inh, HIF activator, PfM18AAP inh)
Cc1ccc(S(=O)(=O)N2CCCCC2)cc1NS(=O)(=O)c1ccccc1F	none (no result: HIF activator, PfM18AAP inh)
O=C(COc1ccc2c3c(c(=O)oc2c1)CCCC3)NCCCn1ccnc1	none
Cc1cc(C)c(NC(=O)COC(=O)c2ccncc2)c(C)c1	none (no result: HIF activator, PfM18AAP inh)
CC1CCN(C(=O)C2CCN(S(=O)(=O)c3cccc4cccnc34)CC2)CC1	none
COc1ccc(NC(=O)c2csc(C)c2)cc1OC	none
Cc1n[nH]c(C)c1S(=O)(=O)N1CCCC(C(=O)O)C1 (stereo not given)	none (no result: HIF activator, PfM18AAP inh)
Nc1ccc(O)c(C(=O)O)c1	none (no result: PfM18AAP inh)
COc1ccccc1OCc1nnc(SCC(=O)Nc2ccc(N3CCOCC3)cc2)n1C	none
Cc1ccc(CNC(=O)C2CCN(S(=O)(=O)c3cccnc3)CC2)cc1	none (no result: HIF activator)
O=C(COC(=O)C1CC(=O)N(Cc2ccccc2)C1)Nc1ccccc1F (stereo not given)	SUMO Mot1 rescue 543.8 (no result: ALR H2O2 inh) | Yeast Mot1 SUMO inactive
COC(=O)c1ccc(CSc2nc3ccccc3c(=O)n2CC(C)C)o1	SUMO Mot1 rescue 839 | Yeast Mot1 SUMO inactive
Cc1ccccc1CSc1n[nH]c(NS(=O)(=O)c2ccccc2)n1	SUMO Mot1 rescue active | Yeast Mot1 SUMO inactive
Cc1nc2sc(C(c3ccccc3)N3CCC(O)CC3)c(O)n2n1 (stereo not given)	SUMO Mot1 rescue active | Yeast Mot1 SUMO inactive
CSc1ccccc1NC(=O)COc1nsnc1N1CCOCC1	SUMO Mot1 rescue 413.1 | Yeast Mot1 SUMO inactive
O=C(CN1C(=O)NC2(CCCCCC2)C1=O)NCc1ccc(Cl)cc1	none (no result: HIF activator, PfM18AAP inh)
O=C(CN1CCN(Cc2ccc3c(c2)OCO3)CC1)Nc1ccc(N2CCOCC2)cc1	none
Cc1ccc(C)c(C(C)NC(=O)c2ccncc2)c1 (stereo not given)	SUMO Mot1 rescue 751.6 | Yeast Mot1 SUMO inactive
CN(c1ccccc1)S(=O)(=O)c1cccc(NC(=O)C2=NNC(=O)CC2)c1	none (no result: HIF activator, PfM18AAP inh)
Cc1ccc(SCC(=O)O/N=C(\N)c2cccc([N+](=O)[O-])c2)cc1	SUMO Mot1 rescue active | Yeast Mot1 SUMO inactive
O=C(CSc1nc2ccccc2o1)c1ccccc1	none (no result: ALR H2O2 inh)
N#Cc1ccc(C23CC4(C2)[C@H](CN(Cc2ccc(C(F)(F)F)cc2)[C@@H]4c2ccccc2)C3c2ccc(C(F)(F)F)cc2)cc1 (stereo not given in full)	SUMO Mot1 rescue 427.5 (no result: PfM18AAP inh) | Yeast Mot1 SUMO inactive
CN(C)Cc1c(C(=O)N/N=C/C2CC=CCC2)nnn1-c1nonc1N (stereo not given)	none
COC(C(=O)Nc1ccnn1C1CCN(Cc2cnn(C)c2)CC1)c1ccccc1 (stereo not given)	SUMO Mot1 rescue 497 | Yeast Mot1 SUMO inactive
OC1CN=C2CCCc3c2n(c2ccc(Cl)cc32)C1 (stereo not given)	SUMO Mot1 rescue 368 | Yeast Mot1 SUMO inactive
Brc1ccc(-c2cn3cccnc3n2)cc1	SUMO Mot1 rescue 661.5 (no result: HIF activator) | Yeast Mot1 SUMO inactive
CC(CN1CCCCCC1)C(=O)NN (stereo not given)	SUMO Mot1 rescue 674 (no result: ALR H2O2 inh) | Yeast Mot1 SUMO inactive
O=C(Nc1ncccn1)c1ccc(C(F)(F)F)cc1	ALR H2O2 inh 97, SUMO Mot1 rescue 438 | Yeast Mot1 SUMO inactive
COc1ccccc1CNc1nc(C)c(C(C)=O)s1	none
